Results: PubChem BioAssay

experiment: probe aCHRDL2 binding to arrayed compounds – biochemical, biotinylated probe, 635/667 nm fluorescence, primary screen (AID 1100); conditions: small-molecule microarray, higher = more signal

| Structure (SMILES) | composite z-score |
| --- | --- |
| CCCC1(C(=O)OC)C=C2C(=C(C)C(=O)C2C)CN1 (stereo not given) | 0.974 |
| NCCCCCNC(=O)[C@@H]1C[C@@H]2C(=O)N[C@@H](CCCCN)C(=O)N2[C@@H]1c1ccc(O)cc1 | 0.713 |
| CCCN1C(=O)[C@]2(Cc3ccccc31)N=C(c1ccc(OCCCO)cc1)O[C@@H]2c1ccccc1 | 0.865 |
| CCN(CC)c1ccc(N2CC=CC34O[C@@H]5/C=C\CCCOC(=O)C5[C@H]3C(=O)N(C(C)CO)[C@@H]4C2=O)cc1 (stereo not given in full) | -0.445 |
| NC(=O)[C@H]1[C@@H]2C(=O)O[C@@H](c3ccccc3)[C@@H](c3ccccc3)N2[C@@H](c2ccc(OCCO)cc2)[C@]12C(=O)Nc1ccc(C#CCCO)cc12 | 0.485 |
| CC(C)C(CO)N1C(=O)[C@@H]2[C@H]3C(=O)OCC=C[C@H]3OC23C=CCN(c2ccc(Cl)cc2)C(=O)[C@@H]13 (stereo not given in full) | -0.0455 |
| C=CCNC(=O)[C@@H]1[C@H]2C(=O)O[C@H](c3ccccc3)[C@H](c3ccccc3)N2[C@H](c2ccccc2OCCO)[C@@]12C(=O)Nc1ccc(C#CCC(C(=O)OC)C(=O)OC)cc12 | -0.604 |
| COc1ccc(C#Cc2ccc3c(c2)[C@]2(C(=O)N3)[C@H](C(=O)O)[C@H]3C(=O)O[C@H](c4ccccc4)[C@H](c4ccccc4)N3[C@@H]2c2ccc(O)cc2)cc1 | 0.681 |
| CCCC[C@@H](O)C1=C(COC)C[C@H]2C(=O)N(Cc3ccccc3)C(=O)[C@H]2[C@H]1CO | -0.815 |
| COC(=O)[C@@]1(Cc2ccc(F)cc2)[C@H]2c3cc(C(=O)N4CCCC4)n(Cc4ccc(C)c(F)c4F)c3C[C@H]2CN1C(=O)c1ccccc1 | 0.931 |
| C=CCNC(=O)[C@@H]1[C@H]2C(=O)O[C@H](c3ccccc3)[C@H](c3ccccc3)N2[C@H](c2ccc(O)cc2)[C@@]12C(=O)N(C(=O)OCCOC)c1ccc(C#CC3=CCCCC3)cc12 | -0.294 |
| C#Cc1cc2ccccc2oc1=O | 0.256 |
| COc1cc(NN2C(C(O)c3cc(OC)c(OC)c(OC)c3)C=CC3C(=O)N(C)C(=O)C32)cc(OC)c1OC (stereo not given) | 0.318 |
| CO[C@H]1O[C@H](CO)[C@@H](OC(=O)Nc2ccccc2)[C@H](OC(=O)c2cc3ccccc3[nH]2)[C@H]1OC(=O)c1cc2ccccc2[nH]1 | 0.759 |
| CCOC(=O)C[C@H]1[C@H](OC(=O)Cc2ccc3c(c2)OCO3)[C@@H](NC(=O)c2ccc3ccccc3n2)c2cc(OCCCO)ccc2N1C(=O)c1ccc2ccccc2n1 | -0.0731 |
| COc1ccc(C#Cc2ccc3c(c2)[C@]2(C(=O)N3)[C@H](c3ccc(OCCO)cc3)N3[C@H](c4ccccc4)[C@H](c4ccccc4)OC(=O)[C@H]3[C@@H]2C(=O)NC[C@H](O)c2ccccc2)cc1 | -0.0975 |
| NCCCCCNC(=O)[C@H]1C[C@H]2C(=O)N3CCC[C@H]3C(=O)N2[C@H]1c1cccc(OCCO)c1 | 1.1 |
| CO[C@H]1O[C@H](CO)[C@@H](OC(=O)Nc2ccc(Br)cc2)[C@@H]2OC(=O)[C@@H](Cc3ccccc3)C/C=C/C[C@H](Cc3ccccc3)C(=O)O[C@@H]12 | 0.265 |

| Structure (SMILES) | composite z-score |
| --- | --- |
| CCOC(=O)[C@@H]1CCCCN1C(=O)C(=O)OC | -0.402 |
| O=C(Cc1ccccc1)[C@H]1C2C=CCCC(c3ccccc3)=C2CN1Cc1ccccc1 (stereo not given in full) | -0.191 |
| CCOC(=O)C[C@H]1[C@H](OC(=O)Cc2ccc3c(c2)OCO3)[C@@H](NC(=O)C2CCCCC2)c2cc(OCCCO)ccc2N1C(=O)c1ccccc1 | -0.265 |
| C=C[C@H](C)[C@H](OC(=O)Nc1ccc(SC)cc1)c1ccc(OCCO)cc1 | 0.916 |
| CCCCC(CC)C(O)C1C=CC2C(=O)N(c3ccccc3)C(=O)C2N1Nc1ccccc1F (stereo not given) | 0.852 |
| Cc1ccc(C(C)CC(O)C2C=CC3C(=O)N(c4ccccc4)C(=O)C3N2Nc2ccccc2)o1 (stereo not given) | 0.693 |
| CCOC(=O)C1=C[C@@H](C(C)(C)C)N(S(=O)(=O)c2ccc(C)cc2)[C@H]1c1cccc2ccccc12 | 0.562 |
| CC(C)N1C(=O)C[C@@](C(=O)NC2CC2)(c2ccc([N+](=O)[O-])cc2)[C@H]1c1ccc(CO)cc1 | 0.993 |
| COC(=O)c1c(CC[C@@H](CO)NC(=O)N2CCC[C@H]2Cn2cc(C3(O)CCCCC3)nn2)oc(C(C)=O)c1C(=O)OC | -0.404 |
| NC(=O)NCC#Cc1ccc2c(c1)[C@]1(C(=O)N2)[C@H](c2ccccc2OCCO)N2[C@H](c3ccccc3)[C@H](c3ccccc3)OC(=O)[C@H]2[C@@H]1C(=O)NC[C@H](O)c1ccccc1 | 0.699 |
| CN(C)C(=O)[C@]1(CCC(=O)OC(C)(C)C)N=C(c2ccc(OCCCO)cc2)O[C@@H]1c1ccccc1CN=[N+]=[N-] | 1.08 |
| Cc1ccccc1C(O)C1C=CC2C(=O)NC(=O)C2N1Nc1ccccn1 (stereo not given) | 0.397 |
| COCCOC(=O)N1C(=O)[C@@]2(c3ccccc31)[C@H](C(=O)NC[C@H](O)c1ccccc1)[C@H]1C(=O)O[C@H](c3ccccc3)[C@H](c3ccccc3)N1[C@@H]2c1ccc(O)cc1 | 0.24 |
| CC1CC/C=C\[C@H]2OC34C=CCN(C(C)C)C(=O)[C@H]3N(CCO)C(=O)[C@@H]4C2C(=O)O1 (stereo not given in full) | 0.701 |
| CCOC(=O)C=Cc1cccc(C)c1O | -0.0819 |
| CCCCCCCCCCC(O)C1C=CC2C(=O)N(c3ccccc3)C(=O)C2N1Nc1ccc(C#N)cc1 (stereo not given) | 1.09 |
| COCC(=C=CC[C@H](O)c1ccc(CO)o1)CCO | -0.336 |
